# Laboratory results reported in publication PMC7862700, “An all-to-all approach to the identification of sequence-specific readers for epigenetic DNA modifications on cytosine”.
# Columns and labels:
# Experiment in all cases: DAPPL (digital affinity profiling via proximity ligation, sequencing); 10 mM Tris-HCl pH 7.5, 50 mM NaCl, 1 mM DTT, 4% glycerol, room temperature, 30 min; GST-TFs on glutathione beads, 16-mer random dsDNA library, 0.1% formaldehyde crosslink after washing; high values mean tight binding
# Settings in all cases: protein: recombinant; tags: N-terminal GST; dsDNA, one strand shown
# ETV2 = target: T1, ETV2 (Homo sapiens, UniProt O00321 1-342)
# T1 sequence: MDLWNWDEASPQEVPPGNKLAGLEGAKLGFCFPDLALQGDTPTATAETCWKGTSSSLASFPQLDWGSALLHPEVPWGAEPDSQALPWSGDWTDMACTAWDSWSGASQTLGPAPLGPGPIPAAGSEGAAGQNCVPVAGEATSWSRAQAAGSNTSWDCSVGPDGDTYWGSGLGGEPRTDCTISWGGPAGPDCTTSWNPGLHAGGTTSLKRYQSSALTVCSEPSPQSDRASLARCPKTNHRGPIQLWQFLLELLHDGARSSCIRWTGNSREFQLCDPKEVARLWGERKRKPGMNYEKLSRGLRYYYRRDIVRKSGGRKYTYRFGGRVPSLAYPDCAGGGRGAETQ
# Outline: (§1)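 Pools were built from human transcription factors expressed in yeast as GST fusions, captured on glutathione beads and DNA-barcoded, along with a tag-only sample. Incubation with 200 nmole of a 16-mer random double-stranded DNA library lasted 30 min at room temperature in Tris/NaCl/DTT/glycerol buffer, and was followed by washing, 0.1% formaldehyde crosslinking, proximity ligation, PCR amplification and Illumina NextSeq500 sequencing. Binding signal is the quotient of each hexamer's read frequency for a factor and its frequency for the tag-only sample.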
# ELF3 = target: T2, ELF3 (Homo sapiens, UniProt P78545 1-371)
# T2 sequence: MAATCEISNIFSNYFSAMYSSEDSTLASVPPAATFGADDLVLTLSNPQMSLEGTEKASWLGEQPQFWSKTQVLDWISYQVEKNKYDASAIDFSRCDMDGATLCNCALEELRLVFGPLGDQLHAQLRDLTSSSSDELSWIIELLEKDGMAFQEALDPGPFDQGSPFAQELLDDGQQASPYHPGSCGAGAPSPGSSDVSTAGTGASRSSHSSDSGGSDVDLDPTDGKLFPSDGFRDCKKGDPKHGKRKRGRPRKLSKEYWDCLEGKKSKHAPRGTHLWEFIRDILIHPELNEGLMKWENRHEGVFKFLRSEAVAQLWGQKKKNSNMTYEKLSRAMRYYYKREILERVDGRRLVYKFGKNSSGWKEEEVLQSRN
# Outline: as §1
# ETV1 = ETV1 (Homo sapiens, UniProt P50549 1-477)
# Chain of ETV1 (P50549 whole entry): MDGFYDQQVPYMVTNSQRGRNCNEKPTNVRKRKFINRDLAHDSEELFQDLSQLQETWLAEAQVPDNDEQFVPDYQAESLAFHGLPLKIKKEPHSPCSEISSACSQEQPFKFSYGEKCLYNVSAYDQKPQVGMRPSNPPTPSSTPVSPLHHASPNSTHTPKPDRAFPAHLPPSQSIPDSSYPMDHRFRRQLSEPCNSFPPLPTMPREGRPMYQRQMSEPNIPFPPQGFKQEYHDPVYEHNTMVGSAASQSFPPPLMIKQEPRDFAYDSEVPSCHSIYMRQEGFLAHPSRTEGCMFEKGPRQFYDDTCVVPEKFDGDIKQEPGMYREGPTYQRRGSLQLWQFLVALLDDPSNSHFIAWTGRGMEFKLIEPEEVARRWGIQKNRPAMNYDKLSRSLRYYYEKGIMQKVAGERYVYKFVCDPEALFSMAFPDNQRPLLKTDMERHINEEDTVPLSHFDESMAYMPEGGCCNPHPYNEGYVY
# Outline: as §1
# ERF = target: T3, ERF (Homo sapiens, UniProt P50548 1-548)
# T3 sequence: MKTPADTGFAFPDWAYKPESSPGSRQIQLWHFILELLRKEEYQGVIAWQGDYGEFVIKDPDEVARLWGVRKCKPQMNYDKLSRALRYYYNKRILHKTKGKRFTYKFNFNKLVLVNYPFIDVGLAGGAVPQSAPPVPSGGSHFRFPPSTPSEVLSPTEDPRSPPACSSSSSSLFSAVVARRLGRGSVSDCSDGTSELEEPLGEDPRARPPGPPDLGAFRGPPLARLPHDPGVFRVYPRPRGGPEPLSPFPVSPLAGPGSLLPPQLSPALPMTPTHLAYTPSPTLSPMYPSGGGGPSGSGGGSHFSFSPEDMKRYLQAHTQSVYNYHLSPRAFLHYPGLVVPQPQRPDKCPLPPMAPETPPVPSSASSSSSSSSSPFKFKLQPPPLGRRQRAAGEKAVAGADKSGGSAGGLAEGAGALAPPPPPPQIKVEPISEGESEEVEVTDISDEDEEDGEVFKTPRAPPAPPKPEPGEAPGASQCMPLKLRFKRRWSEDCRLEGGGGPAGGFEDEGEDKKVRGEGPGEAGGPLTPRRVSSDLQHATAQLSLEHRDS
# Outline: as §1
# ETV3L = target: T4, ETV3L (Homo sapiens, UniProt Q6ZN32 1-361)
# T4 sequence: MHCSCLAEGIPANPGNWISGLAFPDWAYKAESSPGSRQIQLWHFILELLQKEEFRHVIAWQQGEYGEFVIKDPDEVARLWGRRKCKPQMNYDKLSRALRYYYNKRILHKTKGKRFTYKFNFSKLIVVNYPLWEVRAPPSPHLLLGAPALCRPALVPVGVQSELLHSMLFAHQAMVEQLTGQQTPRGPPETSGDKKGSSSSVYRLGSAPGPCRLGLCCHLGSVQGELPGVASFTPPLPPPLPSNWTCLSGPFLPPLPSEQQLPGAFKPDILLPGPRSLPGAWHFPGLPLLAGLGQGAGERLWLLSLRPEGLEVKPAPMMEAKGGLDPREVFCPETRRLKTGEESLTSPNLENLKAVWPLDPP
# Outline: as §1
# ETS2 = target: T5, ETS2 (Homo sapiens, UniProt P15036 1-469)
# T5 sequence: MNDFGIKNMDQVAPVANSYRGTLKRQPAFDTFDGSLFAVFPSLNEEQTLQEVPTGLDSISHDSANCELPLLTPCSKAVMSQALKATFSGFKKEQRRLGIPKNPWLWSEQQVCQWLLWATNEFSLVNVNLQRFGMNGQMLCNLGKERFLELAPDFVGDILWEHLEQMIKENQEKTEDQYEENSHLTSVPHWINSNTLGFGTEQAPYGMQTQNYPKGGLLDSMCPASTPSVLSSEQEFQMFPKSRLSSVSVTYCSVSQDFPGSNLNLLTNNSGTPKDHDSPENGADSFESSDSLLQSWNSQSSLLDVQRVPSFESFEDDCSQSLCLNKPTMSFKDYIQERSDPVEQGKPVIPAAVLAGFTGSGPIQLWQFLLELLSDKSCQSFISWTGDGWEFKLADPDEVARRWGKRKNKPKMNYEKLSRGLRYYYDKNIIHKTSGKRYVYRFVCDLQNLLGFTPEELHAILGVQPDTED
# Outline: as §1
# SPDEF = target: T6, SPDEF (Homo sapiens, UniProt O95238 1-335)
# T6 sequence: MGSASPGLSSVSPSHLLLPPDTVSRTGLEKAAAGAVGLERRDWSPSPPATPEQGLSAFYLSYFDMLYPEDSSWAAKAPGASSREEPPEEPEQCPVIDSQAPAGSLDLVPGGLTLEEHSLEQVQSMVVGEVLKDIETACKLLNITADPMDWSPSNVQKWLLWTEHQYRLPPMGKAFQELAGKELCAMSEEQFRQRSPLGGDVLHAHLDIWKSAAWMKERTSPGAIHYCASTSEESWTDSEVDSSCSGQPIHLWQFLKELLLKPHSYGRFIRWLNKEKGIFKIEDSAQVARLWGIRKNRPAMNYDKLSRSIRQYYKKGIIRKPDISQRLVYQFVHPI
# Outline: as §1
# ETV7 = target: T7, ETV7 (Homo sapiens, UniProt Q9Y603 1-341)
# T7 sequence: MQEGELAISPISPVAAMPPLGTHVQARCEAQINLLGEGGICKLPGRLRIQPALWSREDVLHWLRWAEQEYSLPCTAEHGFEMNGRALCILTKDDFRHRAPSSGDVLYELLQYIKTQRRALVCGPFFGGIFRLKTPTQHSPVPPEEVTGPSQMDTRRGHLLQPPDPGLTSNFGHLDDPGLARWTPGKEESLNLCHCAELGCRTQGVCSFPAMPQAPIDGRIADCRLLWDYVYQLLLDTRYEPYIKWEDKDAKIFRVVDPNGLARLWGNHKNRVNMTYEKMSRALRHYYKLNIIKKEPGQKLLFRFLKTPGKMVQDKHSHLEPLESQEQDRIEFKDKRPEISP
# Outline: as §1
# ETV3 = target: T8, ETV3 (Homo sapiens, UniProt P41162-2 1-143)
# T8 sequence: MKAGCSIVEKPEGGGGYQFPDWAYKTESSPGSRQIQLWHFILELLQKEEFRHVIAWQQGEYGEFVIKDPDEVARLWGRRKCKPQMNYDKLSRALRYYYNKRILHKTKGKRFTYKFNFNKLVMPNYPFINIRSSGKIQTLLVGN
# Outline: as §1
# ETV6 = ETV6 (Homo sapiens, UniProt P41212 1-452)
# Chain of ETV6 (P41212 whole entry): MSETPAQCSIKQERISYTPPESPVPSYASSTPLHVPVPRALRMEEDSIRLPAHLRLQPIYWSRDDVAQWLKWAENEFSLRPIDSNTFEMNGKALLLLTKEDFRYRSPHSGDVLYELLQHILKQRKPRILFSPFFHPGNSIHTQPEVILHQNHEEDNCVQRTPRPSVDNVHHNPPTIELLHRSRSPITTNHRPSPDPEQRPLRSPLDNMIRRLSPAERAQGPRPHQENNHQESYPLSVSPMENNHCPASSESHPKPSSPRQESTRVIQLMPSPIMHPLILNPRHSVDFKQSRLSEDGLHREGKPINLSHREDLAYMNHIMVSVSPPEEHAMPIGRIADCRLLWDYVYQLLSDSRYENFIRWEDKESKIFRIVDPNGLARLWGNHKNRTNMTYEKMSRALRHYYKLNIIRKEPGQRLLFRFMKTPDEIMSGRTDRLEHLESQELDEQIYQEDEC
# Outline: as §1
sequence,measurement,setting,value
GCCTGC,binding signal,ETV2,"1.15 fold enrichment (6-mer frequency, TF over GST control)"
same,binding signal,ELF3,"1.13 fold enrichment (6-mer frequency, TF over GST control)"
same,binding signal,ETV1,"1.18 fold enrichment (6-mer frequency, TF over GST control)"
same,binding signal,ERF,"1.05 fold enrichment (6-mer frequency, TF over GST control)"
same,binding signal,ETV3L,"1.17 fold enrichment (6-mer frequency, TF over GST control)"
same,binding signal,ETS2,"1.05 fold enrichment (6-mer frequency, TF over GST control)"
same,binding signal,SPDEF,"1.02 fold enrichment (6-mer frequency, TF over GST control)"
same,binding signal,ETV7,"1.13 fold enrichment (6-mer frequency, TF over GST control)"
same,binding signal,ETV3,"1.03 fold enrichment (6-mer frequency, TF over GST control)"
same,binding signal,ETV6,"1.05 fold enrichment (6-mer frequency, TF over GST control)"
